From the supplement of paper PMC13380429

Tested on: Vero E6 infected with SARS-CoV-2
Test: inhibition of SARS-CoV-2 cytopathic effect; higher = more antiviral protection, active = above 15
Conditions: 48 h

Measured: inhibition of SARS-CoV-2 cytopathic effect

Brc1ccc(NC2C3CC4CC(C3)CC2C4)cc1 (stereo not given) [bromantan]
inactive: 1 nM -1.24% | 8.33 nM -0.71% | 100 nM -0.8% | 833.33 nM 0.76% | 10000 nM 1.67%

CCOc1cc(OCC)c(C(=O)CCC(=O)O)cc1OCC [trepibutone]
inactive: 1 nM -2.61% | 8.33 nM 0.72% | 100 nM -0.04% | 833.33 nM -0.1% | 10000 nM 0.69%

CC(C)C[C@H](CN)CC(=O)O
inactive: 1 nM -2.46% | 8.33 nM -1.59% | 100 nM -0.55% | 833.33 nM -0.08% | 10000 nM 0.02%

O=C(CCc1ccncc1)NNC(=O)N1Cc2ccccc2Oc2ccc(Cl)cc21
inactive: 1 nM 1.3% | 8.33 nM 1.11% | 100 nM 1.69% | 833.33 nM -0.24% | 10000 nM 5.24%

Nc1ccc(S(=O)(=O)c2ccc(N)cc2)cc1 [dapsone]
inactive: 1 nM -2.51% | 8.33 nM 2.16% | 100 nM 0.46% | 833.33 nM 11.1% | 10000 nM 1.03%

Cc1cc(N)c2ccccc2[n+]1CCCCCCCCCC[n+]1c(C)cc(N)c2ccccc21 [dequalinium]
inactive: 1 nM 1.5% | 8.33 nM 2.58% | 100 nM -2.33% | 833.33 nM -2.88% | 10000 nM -3.48%

O=c1[nH]c(=O)n([C@H]2CCCO2)cc1F (racemic) [ftorafur]
inactive: 1 nM 0.19% | 8.33 nM -1.89% | 100 nM 6.11% | 833.33 nM -0.34% | 10000 nM -2.89%

Cc1c(C(=O)Nc2ccc(N3C[C@@H](C)O[C@@H](C)C3)nc2)cccc1-c1ccc(OC(F)(F)F)cc1 [sonidegib]
inactive: 1 nM 1.64% | 8.33 nM -0.28% | 100 nM -1.14% | 833.33 nM -2.32% | 10000 nM -7.02%
